Drawing on PubChem BioAssay (NCI), this text covers growth inhibition for 36 compounds.

Several values for one entry are separate records, joined by “and”; a condition that tells them apart may be missing. Identical values can stand only once. The panel holds about 79,000 compounds, 15% with a hit somewhere; the sample as a whole holds those more often. Values without a mark were called inactive. Activity calls are given as the source filed them. Cut-off read from the data, not from the text of the source: active = growth inhibition above about 70%; inactive = the rest.

Test [1] is described as follows: NCI Yeast Anticancer Drug Screen. Data for the rad50 strain (AID 155).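 Note: 0% = growth of vehicle-only cultures of the same strain.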 As to conditions: S. cerevisiae rad50 strain growth inhibition; at 50.0 µM; hits give high values. A digest of the protocol:
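Readout: growth inhibition relative to vehicle-treated cultures. Compound exposure was carried out in a genetically defined yeast strain deficient in DNA damage repair.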

A short description of test [2]: NCI Yeast Anticancer Drug Screen. Data for the mec2-1 strain (AID 157). The following applies: S. cerevisiae mec2-1 strain, at 50.0 µM, hits give high values. In a few lines: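 Compounds were applied to mec2-1 yeast cells. Their growth was then compared with that of vehicle-treated cultures to give growth inhibition.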
The nature of test [3]: NCI Yeast Anticancer Drug Screen. Data for the sgs1 mgt1 strain (AID 161).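 Note: 0% = growth of cultures given vehicle only.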 The following applies: S. cerevisiae sgs1 mgt1 strain, at 50.0 µM, hits give high values. A digest of the protocol: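 Growth of a repair-deficient yeast mutant was monitored after compound treatment and expressed as inhibition relative to vehicle-treated cultures.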
Test [4] can be described thus: NCI Yeast Anticancer Drug Screen. Data for the cln2 rad14 strain (AID 165).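 Note: 0% = growth equal to vehicle treated cultures.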 The following applies: S. cerevisiae cln2 rad14 strain, at 50.0 µM, hits give high values. A digest of the protocol: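 Strain: cln2 rad14 yeast, altered in cell cycle control and DNA damage repair. Read-out: growth inhibition vs vehicle.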
Test [5] in a line: NCI Yeast Anticancer Drug Screen. Data for the bub3 strain (AID 167). As to conditions: S. cerevisiae bub3 mutant strain, at 50.0 µM, hits give high values. In a few lines: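 Readout: yeast growth inhibition, expressed relative to vehicle-only wells. The test organism is a mutant strain from a panel with lesions in DNA repair or checkpoint genes.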
A short description of test [6]: NCI Yeast Anticancer Drug Screen. Data for the mlh1 rad18 strain (AID 175). The following applies: S. cerevisiae mlh1 rad18 strain growth inhibition; at 50.0 µM; hits give high values. In a few lines:
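A repair-deficient yeast strain is exposed to test compound, and growth is scored relative to vehicle-treated controls.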

In the case of `CCN1CCCc2cc3c(C(F)(F)F)cc(=O)oc3cc21`, the growth inhibition is -6.3% in test [1]; -12.4% in test [2]; -10% in test [3]; -4.05% in test [4]; -6.45% in test [5]; -11.8% in test [6].

`c1ccc2cc(C3NCCc4[nH]cnc43)ccc2c1` (stereo unspecified): the growth inhibition was 4.65% in test [1]; -7.6% in test [2]; -6.7% in test [3]; 2.85% in test [4]; -7.7% in test [5]; 29.8% in test [6].

On to `CN1c2ccccc2NP1(=S)c1ccccc1` (stereo unspecified), for which the growth inhibition in test [1] was 69.5%; in test [2], 80% (active); in test [3] it was 95.2% (active); in test [4], 40.5%; in test [5] it was 55.9%; in test [6] it was 83.2% (active).

`O=C(N/N=C/c1cc(Br)cc(Br)c1[O-])c1ccccc1O.O=C(N/N=C/c1cc(Br)cc(Br)c1[O-])c1ccccc1O.[Fe+2]`: the growth inhibition in test [1] was 20.4%; in test [2] it was 21.7%; in test [3], 52%; in test [4], -34.8%; in test [5] it was 34.4%; in test [6], 43.8%.

Consider `O=C1NN(c2ccccc2)C(=O)C1c1ccccc1` (stereo unspecified), for which the growth inhibition in test [1] was 24.2%; in test [2], 28.8%; in test [3], 17.4%; in test [4], 9.75%; in test [5], -5.9%; in test [6], 41.5%.

For `CCOC(=O)C1C(=O)CN2CCc3c([nH]c4ccccc34)C12C(=O)OCC` (stereo unspecified), the growth inhibition in test [1] is 21.2%; in test [2], 15.3%; in test [3], 31.6%; in test [4], 15.6%; in test [5], 1.95%; in test [6], 24.4%.

`O=C(O)CNC(=O)c1ccc([As](=O)(O)O)cc1`: the growth inhibition is 21.1% in test [1]; 19.1% in test [2]; -26.4% in test [3]; 10.2% in test [4]; 22.1% in test [5]; 15.3% in test [6].

With `CCOP(=O)(OCC)OCC`, the growth inhibition is -4.1% in test [1]; -12.8% in test [2]; 19% in test [3]; -11.8% in test [4]; -1.15% in test [5]; 21.7% in test [6].

In the case of `CC12CCC(O)CC1CCC1C2CCC2(C)C(C3=CC(=O)OC3)CCC12` (stereo unspecified), the growth inhibition was 7.05% in test [1]; 18.4% in test [2]; 30.6% in test [3]; 12.1% in test [4]; 12.1% in test [5]; 42.5% in test [6].

As to `CC1=CC=NC(Cl)(Cl)N1`, the growth inhibition in test [1] is 19.4%; in test [2] it was -9.6%; in test [3], -15.7%; in test [4] it was 13.6%; in test [5] it was -1.35%; in test [6], 20.4%.

Turning to `O=[N+]([O-])c1cc(Cl)ccc1Cl`, the growth inhibition in test [1] is 11.6% and 28.9%; in test [2], 4.4% and -26.1%; in test [3] it was 4.75% and -10.9%; in test [4] it was 3.95% and -47.9%; in test [5], -6.85% and -12.7%; in test [6] it was 0.35% and -8.7%.

For the compound `CC([NH-])C(=O)O.CC([NH-])C(=O)O.[Cu+2]` (stereo unspecified), the growth inhibition is -0.95% in test [1]; 11.3% in test [2]; 15.6% in test [3]; -40.1% in test [4]; -15.9% in test [5]; 19.6% in test [6].

`O=C(O)c1ccc([As](=O)(O)O)cc1`: the growth inhibition in test [1] is -16.6%; in test [2], 4.3%; in test [3], 17.3%; in test [4], -35.2%; in test [5] it was -18.8%; in test [6], -4.8%.

`C/C(=N\NC(N)=O)C(CN(C)C)C(c1ccccc1)c1c(O)c2ccccc2oc1=O` (stereo unspecified): the growth inhibition is 15.8% in test [1]; 21.1% in test [2]; 15.6% in test [3]; 5% in test [4]; 9.7% in test [5]; 8% in test [6].

Turning to `COc1ccc(CCNC2CC3CCC2(C)C3(C)C)cc1OC` (stereo unspecified), the growth inhibition in test [1] is 15.6%; in test [2], 12.8%; in test [3], 11.5%; in test [4], -22.3%; in test [5], 8.75%; in test [6] it was 24.9%.

On to `CCC1(c2ccccc2)C(=O)N(CCCl)C(=O)N(CCCl)C1=O`, for which the growth inhibition was 27.7% in test [1]; 15.8% in test [2]; 4.35% in test [3]; -21.7% in test [4]; 12.2% in test [5]; 17.4% in test [6].

Take `CC1(C)Cc2cccc(C=C(C#N)C#N)c2O1`: the growth inhibition is 6.9% in test [1]; 20.6% in test [2]; 3.25% in test [3]; -63.5% in test [4]; -6.85% in test [5]; -3.25% in test [6].

In the case of `[Cl][Co][Cl].[NH-]CC[NH-].[NH-]CC[NH-]`, the growth inhibition was 19.2% and -9.85% in test [1]; 9.3% and 29.6% in test [2]; 25.2% and -4.55% in test [3]; -9.95% and 9.2% in test [4]; 36.7% and 2.4% in test [5]; 37% and -23.4% in test [6].

Consider `CCCCSP(=S)(SCCCC)SCCCC`, for which the growth inhibition in test [1] is 36.6%; in test [2], 15.1%; in test [3], 38.5%; in test [4] it was -20.2%; in test [5], 10.1%; in test [6], 42%.

Regarding `OCC1OC(n2cnc3cc(Cl)c(Cl)cc32)C(O)C1O` (stereo unspecified), the growth inhibition in test [1] is -1.1%; in test [2], 13.8%; in test [3], 21.9%; in test [4], -19.5%; in test [5], 6.4%; in test [6] it was 5%.

On to `NNC(=O)Nc1nn[nH]n1`, for which the growth inhibition is 1.75% and -6.75% in test [1]; 8.2% and 8.5% in test [2]; 10.2% and -6.75% in test [3]; -19.4% and 6% in test [4]; -15% and 12.6% in test [5]; 7.95% and -3.6% in test [6].

Take `CC(C)(C)C1COP(=S)(C(C)(C)C)OC1` (stereo unspecified): the growth inhibition in test [1] was -8.3%; in test [2], -5.6%; in test [3], -0.55%; in test [4], -20.5%; in test [5], -0.5%; in test [6], -5.15%.

As to `C/C=C1\CN2CC[C@H]1C[C@H]2[C@H](O)c1ccnc2ccc(NCCO)cc12`, the growth inhibition in test [1] was 11.6%; in test [2] it was 7.8%; in test [3], 5.95%; in test [4] it was 22.7%; in test [5], -1.65%; in test [6], 36.9%.

`COc1cc2c(cc1OC)C1CC(OC(=O)c3ccccc3)(c3nccc4cc(OC)c(OC)cc34)CCN1CC2` (stereo unspecified): the growth inhibition in test [1] is 26.9%; in test [2], 13.9%; in test [3], 20.6%; in test [4], 4.95%; in test [5], -0.8%; in test [6], 32.5%.

For `CC(=O)OC[C@]12C[C@H](OC(=O)CC(C)C)C(C)=C[C@H]1O[C@@H]1[C@H](O)[C@@H](O)[C@@]2(C)[C@@]12CO2`, the growth inhibition in test [1] is 83.2% (active); in test [2], 83% (active); in test [3], 83.3% (active); in test [4], 87.7% (active); in test [5] it was 81.9% (active); in test [6] it was 84.8% (active).

In the case of `Cc1nc2ccccc2[se]1`, the growth inhibition is -33.4% in test [1]; -32.5% in test [2]; -3.5% in test [3]; 3.5% in test [4]; 35.7% in test [5]; -18.1% in test [6].

In the case of `CC(O)CN(CCN(CC(C)O)CC(C)O)CC(C)O.O=[N+]([O-])O.[Cu+2]` (stereo unspecified), the growth inhibition in test [1] is 6.05%; in test [2], -54%; in test [3], -27.2%; in test [4] it was -35.6%; in test [5], -29.6%; in test [6], 5.15%.

As to `CC1(C)N=C(c2ccccc2)C2(c3ccccc3)N1C2(C)C` (stereo unspecified), the growth inhibition in test [1] is -1.8%; in test [2], 11.3%; in test [3] it was 16.8%; in test [4] it was -0.3%; in test [5] it was 5.6%; in test [6], -18.1%.

Consider `O=[N+]([O-])O.[NH-]C1CCCCC1[NH-].[NH-]C1CCCCC1[NH-].[OH-].[OH-].[Pt+4].[Pt+4]` (stereo unspecified), for which the growth inhibition in test [1] was 49.8%; in test [2], -4.8%; in test [3] it was -29.3%; in test [4], -5.45%; in test [5], -41%; in test [6], 30.2%.

On to `O=c1cccc2n1CC1CNCC2C1` (stereo unspecified), for which the growth inhibition in test [1] was 10.6%; in test [2], 13.4%; in test [3] it was -16.2%; in test [4] it was 7.65%; in test [5], 15.7%; in test [6], -22.1%.

On to `COc1ccc(CC2c3cc(OC)c(OC)cc3CCN2C)cc1OC` (stereo unspecified), for which the growth inhibition in test [1] was -3.6% and -11.2%; in test [2], -5.2% and -18.4%; in test [3], -8.1% and -8.4%; in test [4], -5% and 13.1%; in test [5], 12.7% and -3.45%; in test [6] it was 8.4% and 1.7%.

For the compound `COc1ccc(/C=C/C(=O)c2c(-c3ccccc3)nn(C)c(=O)c2N2CC2C)cc1` (stereo unspecified), the growth inhibition in test [1] was -11.6%; in test [2], 19.9%; in test [3], -10.4%; in test [4] it was -7.2%; in test [5], -4.8%; in test [6] it was -13.4%.

As for `COc1ccc(NC(=O)/C(=N/NC(N)=S)C2C(=O)NC(=S)NC2=O)c(OC)c1`, the growth inhibition in test [1] was -17.4%; in test [2], -4%; in test [3], -4.55%; in test [4], -21.9%; in test [5], -8.9%; in test [6] it was -25%.

`C=CC(=O)OCCN(C)C`: the growth inhibition in test [1] was 1.5%; in test [2] it was -4.65%; in test [3], -4.4%; in test [4], -0.25%; in test [5], 2.1%; in test [6], 1.65%.

Turning to `NC1CCCCC1.[O]=[Ge].[O]=[Ge].[O]=[Ge][OH].[O]=[Ge][OH]`, the growth inhibition is -26.9% in test [1]; -10.9% in test [2]; -10.8% in test [3]; 13.1% in test [4]; 12.9% in test [5]; 4.95% in test [6].

As for `Cc1cccc(N)c1N`, the growth inhibition is 24.1% in test [1]; -15.1% in test [2]; 11.1% in test [3]; 0.4% in test [4]; -0.45% in test [5]; 13.7% in test [6].
